Sa helicase inh: inhibitors of S. aureus replicative helicase, primary screen, biochemical, fluorescence unwinding readout | replicative DNA helicase (DnaC/DnaB), Staphylococcus aureus | purified S. aureus helicase, fluorescence unwinding assay | inhibition, % (test concentration not listed) | 120,000 compounds, 0.05% hits; in the data active = inhibition above about 25%, passing the limit was not always enough;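 also: 0% = mean of negative control wells and 100% = mean of positive control wells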
Sa growth inh: S. aureus growth inhibition at 42 and 30 °C, primary screen, LtaS inhibitor project, RN4220, two temperatures | relative growth, % (concentration not given with the values) | OD600, 20 h, 42 °C; stronger effect = lower value | 170,000 compounds, 0.53% hits;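 active = relative growth at most 50% at the other temperature and 20+ points below 30 °C, or under 10% at both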
Starred values were filed as active, the others as inactive; . = no result given. This is one part of a sample in which hits are shown more often than they occur.

SMILES	Sa helicase inh	Sa growth inh
CCC(C)NC(=O)Cn1c(=O)n(CC(=O)NCc2ccc(C)cc2)c(=O)c2sccc21 (centres undefined)	-3	95
O=C(O)CCC(=O)OC[C@@H](NC(=O)C(Cl)Cl)[C@H](O)c1ccc([N+](=O)[O-])cc1	.	83
CCCCN1C(C(=O)c2ccccc2)=C(OC(=O)CC)c2ccccc2S1(=O)=O	.	8.2*
CC[C@H]1OC(=O)[C@H](C)[C@@H](O[C@H]2C[C@@](C)(OC)[C@@H](O)[C@H](C)O2)[C@H](C)[C@@H](O[C@@H]2O[C@H](C)C[C@H](N(C)C)[C@H]2O)C(C)(O)C[C@@H](C)CN(C)[C@H](C)[C@@H](O)[C@]1(C)O (some centres undefined)	.	-0.4*
c1ccc(-n2c(SCC3CCCO3)nnc2-c2cccs2)cc1 (centres undefined)	-2	97
Cc1cc2ncc(-c3ccccc3)nc2cc1C	-16	104
O=C(Nc1nnc(C2=COCCO2)o1)c1ccc(Cl)cc1	22	3.7*
CCCCS(=O)(=O)c1oc(-c2cccs2)nc1S(=O)(=O)c1ccc(F)cc1	.	103
CC1CN(Cn2nc(-c3ccc4c(c3)OCO4)oc2=S)CC(C)O1 (centres undefined)	-11	80
CCCC(=O)Oc1c[nH]c2ccccc12	.	3.9*
CCOC(=O)c1c(N=Cc2ccncc2)n[nH]c1C	.	92
CCN1C(=O)/C(=C\c2ccc(-c3ccc(Cl)c(C(=O)O)c3)o2)SC1=S	-80	-0.7*
O=C(Nc1nonc1-c1nc2ccccc2[nH]1)c1ccccc1Cl	0	92
C=CCN1C(=O)C2(c3ccccc31)c1c(oc3ccccc3c1=O)C(=O)N2CCOC (centres undefined)	-14	114
Oc1nc2c(Cl)c(Cl)c(Cl)cc2o1	30	-1.2*
COC(=O)c1ccc(COC(=O)c2cccc(C(F)(F)F)c2)cc1	-3	93
NC(=O)N/N=C/c1ccc(-c2ccc(SC(F)F)cc2)o1	-4	101
O=C1C(Sc2ncn[nH]2)=C/C(=N/S(=O)(=O)c2ccc(Cl)cc2)c2ccccc21	24	1.2*
CC(=O)O[C@H]1C[C@@]2(C)[C@@H](C[C@@H](O)C3[C@]2(C)CC[C@H]2[C@H](C)[C@H](O)CC[C@]32C)/C1=C(/CCC=C(C)C)C(=O)O (some centres undefined)	.	0.6*
Cn1cc(S(=O)(=O)c2ccccc2)c(=O)c2cc(F)c(N3CCN(c4ccc(F)cc4)CC3)cc21	.	101
O=C(O)CCC(=O)N1CC(=O)Nc2ccc(Br)cc2C1c1ccccc1 (centres undefined)	10	97
C[N+]12CCCCC1C(COC(=O)c1ccccn1)CCC2 (centres undefined)	-1	80
Cc1cc(Br)ccc1NC(=O)c1ccccn1	6	106
CCNC(=O)c1cc2c(=O)n3ccccc3nc2nc1NCCCN1CCOCC1	5	87
Cc1ccc2oc(=O)c(-c3nc(-c4ccccc4)no3)cc2c1	-28	96
SMILES	Sa helicase inh	Sa growth inh
NC(=O)CNC(=O)c1cccs1	.	111
COC(=O)C(N)Cc1c[nH]c2ccccc12 (centres undefined)	-18	94
CCc1ccc(Nc2cc(C(=O)NCc3cccs3)c3ccccc3n2)cc1	11	96
COC(=O)C(C)n1cnc2scc(-c3ccc(OC)cc3)c2c1=O (centres undefined)	11	100
CC(C(=O)NC1(C#N)CCCCC1)N1CCN(S(=O)(=O)c2ccc(Br)s2)CC1 (centres undefined)	-13	104
CCOC(=O)c1cc2c(ccn2C)n1CC(=O)N(c1ccccc1)c1ccccc1	6	100
O=C(NCSCc1cccc(C(F)(F)F)c1)Nc1ccc(F)c(Cl)c1	.	9.0*
C[C@H]1c2cccc(O)c2C(O)=C2C(=O)[C@]3(O)C(O)=C(C(N)=O)C(=O)[C@@H](N(C)C)[C@@H]3[C@@H](O)[C@@H]21	.	-0.6*
CCOC(=O)N1CCN(CCC(=O)c2ccc(OC)cc2)CC1	13	89
C=C(C)C1Cc2cc3ccc(=O)oc3cc2O1 (centres undefined)	1	103
O=C(O)c1ccc(-c2cccc(C(F)(F)F)c2)o1	-3	45*
O=C(Nc1ccccc1Cl)c1ccccc1O	5	19
CS(=O)(=O)c1ncc(Cl)c(C(=O)Nc2cccc(Cl)c2)n1	5	0.2*
O=C(Nc1ccc(F)cc1)NC1CCCCC1NC(=O)Nc1ccc(F)cc1 (centres undefined)	8	101
O=C1C=C2N(c3ccccc3)CCOC2(O)c2ccccc21 (centres undefined)	11	4.8*
CN1/C(=C/c2cccc[n+]2C)C=Cc2ccccc21	54*	69
O=C(N=Nc1c(O)[nH]c(=O)[nH]c1=O)c1ccccn1	5	101
Oc1ccc(Cl)cc1-c1csnn1	28	36
N#C/C(C(N)=O)=C1/C(=O)Nc2ccc(Br)cc21	12	9.1*
CN1C(=O)N(C)C2NC(SCC(=O)O)=NC21 (centres undefined)	18	105
Cc1cc(C(=O)COC(=O)/C=C/c2ccc3c(c2)OCO3)c(C)n1C1CC1	7	84
Cc1cccc(C(=O)Sc2cccccc2=O)c1	0	-1.0*
COc1cc(C(=O)N2CCSC2=NCCc2ccccc2)ccc1OCc1c(C)noc1C	-11	94
Brc1ccccc1-c1nc2ccccc2c2nc3ccccc3n12	9	111
CCc1ccc(/C=C2\C(=N)N3N=C(S(C)(=O)=O)SC3=NC2=O)cc1	16	96
SMILES	Sa helicase inh	Sa growth inh
Cc1ccc(N2C(=O)c3ccccc3C2=O)cc1	4	101
CN1CCC(N(C)Cc2cc(=O)oc3cc4c(cc23)CCC4)CC1	-2	0.3*
CC(C)N1CCc2c(sc(NC(=O)C3=COCCO3)c2C(N)=O)C1	42*	88
CC(C)(C)c1cc(C(=O)OCCN2CCCCC2)cc(C(C)(C)C)c1	-4	22*
Cc1ccc(O)c(C(=O)CC(=O)c2cccs2)c1	-8	6.4*
CN(CC1COc2ccccc2O1)C(=O)C1CCN(c2ccc(-c3cccs3)nn2)CC1 (centres undefined)	8	103
Cc1cccc(Cn2nnc3c(=O)[nH]c(C4CCN(C(=O)c5ccccc5F)CC4)nc32)c1	.	103
c1ccc(-c2ccc3c(c2)c2c4n3CCNC4CCC2)cc1 (centres undefined)	14	0.3*
CC(=O)Nc1ccc(OCc2c(C)noc2C)cc1	-13	.
COc1cccc2c(=O)cc(C)[nH]c12	5	91
CCC(=O)Nc1ccc(C(=O)CN2C(=O)C3CC=CCC3C2=O)cc1 (centres undefined)	-9	108
CN(Cc1ccccc1)C(=O)C1CCN(S(=O)(=O)c2ccc3c(c2)CCCC(=O)N3)CC1	11	120
CCn1cc(C(=O)NN)c(=O)c2cc(F)c(N3CCCC3)cc21	-3	74
O=C(O)CC1(CC(=O)Nc2ccc(OC(F)(F)F)cc2)CCCC1	.	94
Oc1c(C(Nc2ccccn2)c2ccccc2F)ccc2cccnc12 (centres undefined)	.	17
COc1ccc(-c2nnc(NC(=O)C3CC3)o2)cc1	1	78
O=S(=O)(c1ccccc1)N1CCN(c2cc(C(F)(F)F)nc3ccccc23)CC1	.	85
NC(=NCCCCCCN=C(N)/N=C(\N)Nc1ccc(Cl)cc1)/N=C(\N)Nc1ccc(Cl)cc1	.	-0.8*
Cc1ccccc1Cn1nnc2c(=O)[nH]c(C3CCN(C(=O)c4ccccc4Cl)CC3)nc21	.	12
Cc1nc2c(C(=O)NCCc3ccccc3)c[nH]n2c(=O)c1Cc1ccccc1F	.	0.7*
CO[C@H]1C[C@H](O[C@H]2[C@H](C)[C@@H](OC3O[C@H](C)C[C@H](N(C)C)[C@H]3O)[C@@H](C)C[C@]3(CO3)C(=O)[C@H](C)[C@@H](O)[C@@H](C)[C@@H](C)OC(=O)[C@@H]2C)O[C@@H](C)[C@@H]1O (some centres undefined)	.	-0.6*
CC(=O)N=c1sc2cc(S(C)(=O)=O)ccc2n1C	2	.
COc1ccc(-c2nnc(SCC(=O)NCCCc3ccccc3)n2N)cc1	3	107
O=S1(=O)CC(c2ccccc2)CS(=O)(=O)C1CC1S(=O)(=O)CC(c2ccccc2)CS1(=O)=O (centres undefined)	-5	105
Cc1noc(C)c1CSc1ccccc1C(=O)NC(C)c1ccc(-n2ccnc2)cc1 (centres undefined)	1	61
CCCCS(=O)(=O)c1oc(-c2ccc(F)cc2)nc1S(=O)(=O)c1ccc(C)cc1	.	4.8*
NC(=O)COC(=O)c1ccc(Br)o1	7	121

Screens (PubChem)
